# Measured values reported in PubChem BioAssay.
# Records with an inconclusive call do not appear. Calls of active or inactive are those of the source. Cut-off read from the data, not from the text of the source, unless noted: active = inhibition above about 80%; inactive = the rest.
# Tests used:
# [1] = viability loss in pontine glioma line – cell-based, SU-DIPG-XVII, MIPE5.0, CellTiter-Glo, qHTS, dose response (AID 1347060; cut-off not given, nearly all actives have AC50 up to about 26 µM;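 for AC50: cells exposed to compound for 48 hours before viability readout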); conditions: CellTiter-Glo ATP luminescence
# [2] = viability loss in pontine glioma line – cell-based, SU-DIPG-XIII, MIPE5.0, CellTiter-Glo, qHTS, dose response (AID 1347064; cut-off not given, nearly all actives have AC50 up to about 23 µM;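 for AC50: cells exposed to compound for 48 hours before the viability read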); conditions: CellTiter-Glo ATP luminescence
# [3] = viability loss in pontine glioma line – cell-based, SU-DIPG-XXV, MIPE5.0, CellTiter-Glo, qHTS, dose response (AID 1347065; cut-off not given, nearly all actives have AC50 up to about 26 µM;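 note: cells exposed to compound for 48 hours before ATP readout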); conditions: CellTiter-Glo ATP luminescence
# [4] = JHH-DIPG-1 glioma cell viability, MIPE5.0 library, CellTiter-Glo luminescence, qHTS (AID 1347067; cut-off not given, nearly all actives have AC50 up to about 26 µM;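 note: cells exposed to compound for 48 hours before readout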); conditions: JHH-DIPG-1 glioma viability, CellTiter-Glo ATP luminescence
# [5] = growth inhibition of DIPG cells – cell-based, MIPE5.0 library, qHTS (AID 1347068; cut-off not given, nearly all actives have IC50 up to about 30 µM;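 for IC50: cells exposed to compound for 48 hours before viability readout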); conditions: SU-DIPG-XXV viability
# [6] = growth inhibition, single agent or in combination, cell-based, chromothripsis tumors, cisplatin or BGB combos (AID 1671449); conditions: LFS_MB_P medulloblastoma cells;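 note: cells exposed for 96 hours; 0% = vehicle DMSO and 100% = killing by high DMSO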
# [7] = growth inhibition, single agent and combos, cell-based, chromothripsis tumors, cisplatin or BGB combos (AID 1671450); conditions: HDN33 neuroblastoma cells, stronger effect = higher value;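 note: cells exposed to compound for four days; 0% = vehicle DMSO and 100% = cell killing by high DMSO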
# [8] = growth inhibition, single agents and combos, ICB984, cell-based, cisplatin or BGB combos, synergistic combos for chromothripsis tumors (AID 1671451; call rule not given here;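 note: cells exposed for 96 hours before readout; 0% = vehicle DMSO and 100% = killing by high DMSO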); conditions: ICB984 medulloblastoma cells, drug combinations, stronger effect = higher value
# [9] = growth inhibition, single agents and combos, LFS_MB_1R, cell-based, cisplatin or BGB combos, synergistic combos for chromothripsis tumors (AID 1671452); conditions: LFS_MB_1R medulloblastoma cells, stronger effect = higher value;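 note: cells exposed for 96 hours before readout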
# [10] = growth inhibition, single agents and combos, HTB85, cell-based, BGB or cisplatin IC20 combos, synergistic combos for chromothripsis tumors (AID 1671453); conditions: HTB85 osteosarcoma cells, drug combinations, stronger effect = higher value;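 note: cells exposed for 96 hours before readout; 0% = vehicle DMSO and 100% = high DMSO killing control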
# [11] = growth inhibition, single agents and combos, CRL2098, cell-based, BGB or cisplatin IC20 combos, synergistic combos for chromothripsis tumors (AID 1671454); conditions: CRL2098 osteosarcoma cells, drug combinations, stronger effect = higher value;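 note: cells exposed for 96 h before readout; 0% = vehicle DMSO and 100% = killing by high DMSO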
# [12] = growth inhibition, single agents and combos, HD-MB03, cell-based, BGB or cisplatin IC20 combos, synergistic combos for chromothripsis tumors (AID 1671455; in the data active = inhibition above about 83%;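 note: 0% = vehicle DMSO and 100% = high DMSO as cytotoxic control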); conditions: HD-MB03 medulloblastoma cells, stronger effect = higher value
# [13] = growth inhibition, single agents and combos, UWB1.289, cell-based, BGB or cisplatin combos, synergistic combos for chromothripsis tumors (AID 1671456); conditions: UWB1.289 ovarian carcinoma cells, stronger effect = higher value;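 note: cells exposed to compound for four days; 0% = vehicle DMSO and 100% = killing by high DMSO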
# [14] = growth inhibition, single agents and combos, LFS_MB_2R, cell-based, cisplatin combos, synergistic combos for chromothripsis tumors (AID 1671457); conditions: LFS_MB_2R medulloblastoma cells, stronger effect = higher value;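 note: cells exposed to compound for four days before readout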
# [15] = growth inhibition, MDA-MB-436, cell-based, BGB or cisplatin combos, synergistic combos for chromothripsis tumors (AID 1671458; call rule not given here;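 note: cells exposed for 96 hours; 0% = vehicle DMSO and 100% = killing by high DMSO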); conditions: MDA-MB-436 breast carcinoma growth inhibition, drug combinations, stronger effect = higher value
# [16] = UWB1.289_BRCA1 ovarian cancer growth, cell-based, BGB or cisplatin combinations (AID 1671459); conditions: UWB1.289 BRCA1 ovarian carcinoma, drug combinations, stronger effect = higher value
# [17] = drug combination toxicity in non-malignant astrocytes – cell-based, BGB or cisplatin IC20 combos, cytotoxicity control for chromothriptic childhood tumor combination screen (AID 1671460); conditions: Human astrocytes, viability inhibition, drug combinations, at 0.5 µM, stronger effect = higher value;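 note: cells exposed to compounds for 96 hours before viability readout; 0% = vehicle and 100% = killing control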
# [18] = BT084 cell growth, single and combined drugs, ICGC_MB145, cisplatin and BGB IC40 combos (AID 1671461); conditions: BT084 medulloblastoma cells, drug combinations, stronger effect = higher value;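 note: cells exposed to drugs for 96 hours; 0% = vehicle DMSO and 100% = high DMSO full killing control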
# [19] = RCMB18 cell growth, single agent and combined, cisplatin and BGB IC40 combos (AID 1671462); conditions: RCMB18 medulloblastoma cells, stronger effect = higher value;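 note: cells exposed to compound for four days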
# [20] = CRL1545 cell growth, single agent and combined, cisplatin and BGB IC20 combos (AID 1671464); conditions: CRL1545 osteosarcoma cells, stronger effect = higher value;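 note: cells exposed to compound for 96 hours before readout; 0% = vehicle DMSO and 100% = high DMSO killing control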
# [21] = viability loss with induced miR-34 in A549 – imaging, A549 dox-inducible miR-34, nuclei and caspase counts, primary screen (AID 1347080;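 active = compounds whose cell count with miR-34 switched on is under 0.7 times the count with it off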); conditions: A549 miR-34 inducible, Hoechst nuclei count, 48 h
# [22] = MELAS cybrid and Rieske KO viability enhancers – cell-based, MELAS cybrids, Rieske KO mouse fibroblasts, CellTiter-Glo, primary screen (AID 1508586;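 active = mean z-score across replicates of 1.96 or higher in either the MELAS or the Rieske mutant cell line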;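 note: z relative to plate mean and SD of compound and empty wells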); conditions: low glucose
# [23] = measured here: combination with BGB IC40, at 0.05 µM
# [24] = measured here: with BGB IC20 combination, at 0.5 µM
# [25] = measured here: with cisplatin IC20 combination, at 0.5 µM
# [26] = measured here: combination with cisplatin, at 0.5 µM
# [27] = measured here: combination with cisplatin, at 5 µM
# [28] = stronger effect = lower value, cell number ratio, induced over uninduced
# [29] = measured here: relative caspase fold change +Dox/-Dox
# [30] = measured here: total cells with miR-34 induction, stronger effect = lower value
# [31] = measured here: total cells without miR-34 induction
# [32] = MELAS cybrid survival, CellTiter-Glo 48 h, stronger effect = higher value
# [33] = Rieske KO mouse fibroblast survival, CellTiter-Glo 72 h
smiles,measurement,setting,value
N=C1CCCN1Cc1[nH]c(=O)[nH]c(=O)c1Cl,outcome,[1],inactive
same,outcome,[2],inactive
same,outcome,[3],inactive
same,outcome,[4],inactive
same,outcome,[5],inactive
same,inhibition,"[6]; at 0.5 µM, stronger effect = higher value",-20% (inactive)
same,inhibition,"[6]; measured here: combination with BGB IC20, at 0.005 µM",7.99%
same,inhibition,"[6]; measured here: combination with BGB IC40, at 0.005 µM",-21.4%
same,inhibition,[6]; [23],-6.35%
same,inhibition,"[6]; measured here: combination with cisplatin, at 0.5 µM, stronger effect = higher value",-51.5%
same,inhibition,"[6]; measured here: combination with cisplatin, at 5 µM, stronger effect = higher value",0.237%
same,inhibition,"[7]; BGB combo, at 5 µM",-2.48%
same,inhibition,[7]; at 0.5 µM,2.44% (inactive)
same,inhibition,"[7]; cisplatin combo, at 5 µM",22.1%
same,inhibition,[7]; [24],3.45%
same,inhibition,[7]; [25],3.39%
same,inhibition,"[7]; single agent, at 5 µM",-10.2%
same,inhibition,"[8]; BGB IC20 combo, at 0.005 µM",12.8%
same,inhibition,"[8]; BGB IC40 combo, at 0.005 µM",-11.6%
same,inhibition,"[8]; BGB IC40 combo, at 0.05 µM",-8.96%
same,inhibition,[8]; at 0.5 µM,-1.56% (inactive)
same,inhibition,"[8]; cisplatin combo, at 0.05 µM",-12%
same,inhibition,"[8]; cisplatin combo, at 0.5 µM",11.2%
same,inhibition,"[8]; cisplatin combo, at 5 µM",-26.7%
same,inhibition,"[8]; measured here: 5 uM single agent, at 5 µM",-22.7%
same,inhibition,[9]; at 0.5 µM,-12.8% (inactive)
same,inhibition,[9]; [23],8.6%
same,inhibition,[9]; [26],-12.6%
same,inhibition,[9]; [27],-5.77%
same,inhibition,[10]; at 0.5 µM,8.24% (inactive)
same,inhibition,"[10]; measured here: with BGB IC20, at 0.5 µM",11.6%
same,inhibition,"[10]; measured here: with BGB IC20, at 5 µM",59.6%
same,inhibition,"[10]; measured here: with cisplatin IC20, at 0.5 µM",-6.26%
same,inhibition,"[10]; measured here: with cisplatin IC20, at 5 µM",-29%
same,inhibition,"[10]; single agent, at 5 µM",-1.22%
same,inhibition,[11]; at 0.5 µM,2.27% (inactive)
same,inhibition,"[11]; measured here: combination with BGB at IC20, at 0.5 µM",3.71%
same,inhibition,"[11]; measured here: combination with cisplatin at IC20, at 0.5 µM",0.594%
same,inhibition,[12]; at 0.5 µM,-9.24% (inactive)
same,inhibition,"[12]; measured here: combo with BGB at IC20, at 0.5 µM",-10.8%
same,inhibition,"[12]; measured here: combo with cisplatin at IC20, at 0.5 µM",-6.6%
same,inhibition,[13]; at 0.5 µM,19.4% (inactive)
same,inhibition,"[13]; measured here: inhibition with BGB combination, at 0.05 µM",-16.6%
same,inhibition,"[13]; measured here: inhibition with cisplatin combination, at 0.05 µM",-2.8%
same,inhibition,[14]; at 0.5 µM,-11.5% (inactive)
same,inhibition,[14]; [26],-21.1%
same,inhibition,[14]; [27],-54.2%
same,inhibition,[15]; at 0.5 µM,-5.08% (inactive)
same,inhibition,"[15]; measured here: BGB combination, at 0.5 µM",3%
same,inhibition,"[15]; measured here: BGB combination, at 5 µM",-6.4%
same,inhibition,"[15]; measured here: cisplatin combination, at 0.5 µM",-14.7%
same,inhibition,"[15]; measured here: cisplatin combination, at 5 µM",-27%
same,inhibition,"[16]; BGB combination, concentration series, at 5 µM",3.78%
same,inhibition,[16]; at 0.5 µM,4.18% (inactive)
same,inhibition,"[16]; cisplatin combination, concentration series, at 5 µM",25.3%
same,inhibition,[17],0.72% (inactive)
same,inhibition,[17]; measured here: combo with BGB IC20,12.6%
same,inhibition,[17]; measured here: combo with cisplatin IC20,-10.8%
same,inhibition,[18]; at 0.5 µM,-23.1% (inactive)
same,inhibition,"[18]; cisplatin combination, at 0.5 µM",-17.8%
same,inhibition,"[18]; cisplatin combination, at 5 µM",-5.35%
same,inhibition,"[18]; measured here: BGB IC40 combination 0.05 uM, at 0.05 µM",-15.9%
same,inhibition,"[18]; single agent, at 5 µM",-9.51%
same,inhibition,[19]; at 0.5 µM,3.14% (inactive)
same,inhibition,"[19]; cisplatin combo, at 5 µM",-11.8%
same,inhibition,"[19]; measured here: BGB IC40 combination, at 0.05 µM",22%
same,inhibition,[19]; [26],1.1%
same,inhibition,"[19]; single agent, at 5 µM",-5.54%
same,inhibition,[20]; at 0.5 µM,26.4% (inactive)
same,inhibition,[20]; [24],22.4%
same,inhibition,[20]; [25],26.7%
same,inhibition,"[20]; single agent, at 0.05 µM",12.9%
same,inhibition,"[20]; single agent, at 5 µM",25.1%
Cc1cc(Nc2ncc(Cl)c(Nc3ccccc3S(=O)(=O)C(C)C)n2)c(OC(C)C)cc1C1CCNCC1,AC50,[1],2.95 µM (active)
same,AC50,[2],1.32 µM (active)
same,AC50,[3],0.934 µM (active)
same,AC50,[4],1.66 µM (active)
same,IC50,[5],3.32 µM (active)
same,fold change,[21]; [28],0.935 (inactive)
same,fold change,[21]; [29],0.748
same,cell count,[21]; [30],3290
same,cell count,[21]; [31],3520
same,z-score,[22]; [32],-0.455 (inactive)
same,z-score,[22]; [33],-0.428
CCC(=O)Nc1cccc(Oc2nc(Nc3ccc(N4CCN(C)CC4)cc3OC)ncc2Cl)c1,AC50,[1],9.34 µM (active)
same,AC50,[2],10.5 µM (active)
same,AC50,[3],7.42 µM (active)
same,AC50,[4],18.6 µM (active)
same,outcome,[5],inactive
same,fold change,[21]; [28],0.756 (inactive)
same,fold change,[21]; [29],0.553
same,cell count,[21]; [30],3260
same,cell count,[21]; [31],4310
same,z-score,[22]; [32],-0.403 (inactive)
same,z-score,[22]; [33],0.64
